# According to the supplement of paper PMC4840960:
# Test system: E18 rat cortical neuron-glia co-culture
# Experiment: myelination (MBP fiber length per Olig2+ nucleus), % of 1 µM DAPT response (DMSO = 0) (% of DAPT); higher = more myelination, active = 50 or more
# Details: 1 µM; treatment time: 8 days (DIV5-DIV13)
# Method in brief: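 The myelination value was the continuous straight MBP fiber length per Olig2+ nucleus, scaled between 0.1 % DMSO (0) and a 1 µM positive control (100). It was measured in primary E18 rat cortical co-cultures treated with library compounds at 1 or 5 µM in myelination medium from DIV5 through DIV13. Cells were fixed in 4 % paraformaldehyde and stained for MBP, Olig2 and DAPI, and four 10X fields per well were imaged in duplicate wells.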
row,SMILES,myelination
1,Cc1ccc(-c2cc(C(F)(F)F)nn2-c2ccc(S(N)(=O)=O)cc2)cc1 [Celecoxib],-5.22 (inactive)
2,O=C1[C@H]2CCCC[C@H]2C(=O)N1CCCCN1CCN(c2nsc3ccccc23)CC1 [Perospirone],-33.9 (inactive)
3,CNC(=C[N+](=O)[O-])NCCSCc1ccc(CN(C)C)o1 [Ranitidine],-19.6 (inactive)
4,CCN1CCN(c2cc3c(cc2F)c(=O)c(C(=O)O)cn3C2CC2)CC1 [Enrofloxacin],-5.04 (inactive)
5,CC(=O)Nc1ccc(CC(=O)O)cc1 [Actarit],-13.9 (inactive)

# Same assay, conditions: 5 µM; treatment time: 8 days (DIV5-DIV13)
row,SMILES,myelination
1,Nc1nc(N)c2nc(-c3ccccc3)c(N)nc2n1 [Triamterene],461 (active)
2,CC(C)c1ccc2oc3nc(N)c(C(=O)O)cc3c(=O)c2c1 [Amlexanox],0.757 (inactive)
3,CO/N=C(\C(=O)N[C@@H]1C(=O)N2C(C(=O)O)=C(COC(C)=O)CS[C@H]12)c1csc(N)n1 [Cefotaxime],-10.3 (inactive)
4,Cc1ccc(Cl)c(Nc2ccccc2C(=O)O)c1Cl [Meclofenamic acid],-2.96 (inactive)
5,CCCCCCNC(=O)n1cc(F)c(=O)[nH]c1=O [Carmofur],-14.4 (inactive)
6,CN1CCC(=C2c3ccccc3CCc3sccc32)CC1 [Pizotyline],-22 (inactive)
7,COc1cc2nc(N3CCN(C(=O)C4COc5ccccc5O4)CC3)nc(N)c2cc1OC (centres undefined) [Doxazosin],-54.3 (inactive)
8,CC(=O)NS(=O)(=O)c1ccc(N)cc1 [Sulfacetamide],1.76 (inactive)
9,C#C[C@]1(O)CC[C@H]2[C@@H]3CCC4=CC(=O)CC[C@@H]4[C@H]3CC[C@@]21C [Norethindrone],-10.7 (inactive)
10,CCCNC(=O)NS(=O)(=O)c1ccc(Cl)cc1 [Chlorpropamide],-5.62 (inactive)
11,COc1cc(C[C@@H](CO)[C@H](CO)Cc2ccc(O)c(OC)c2)ccc1O [Secoisolariciresinol],-8.85 (inactive)
12,O=C1CC2(CCCC2)CC(=O)N1CCNCC1COc2ccccc2O1 (centres undefined) [Binospirone],-17.9 (inactive)
13,O=c1cnn([C@@H]2O[C@H](CO)[C@@H](O)[C@H]2O)c(=O)[nH]1 [Azauridine],-26.1 (inactive)
14,C[N+]1(C)CCC(OC(=O)C(O)(c2ccccc2)C2CCCC2)C1 (centres undefined) [Glycopyrrolate],-2.31 (inactive)
15,CCCCC(=O)O[C@H]1CC[C@H]2[C@@H]3CCc4cc(O)ccc4[C@H]3CC[C@]12C [Estradiol valerate],11.9 (inactive)
16,CC1=C(CC(=O)O)c2cc(F)ccc2/C1=C\c1ccc([S+](C)[O-])cc1 (centres undefined) [Sulindac],-16.6 (inactive)
17,CS(N)(=O)=O [Methanesulfonamide],-10.7 (inactive)
18,COc1ccc(-c2oc3c(CC=C(C)C)c(O[C@@H]4O[C@H](CO)[C@@H](O)[C@H](O)[C@H]4O)cc(O)c3c(=O)c2O[C@@H]2O[C@@H](C)[C@H](O)[C@@H](O)[C@H]2O)cc1 [Icariin],-5.53 (inactive)
19,CN(CCO)CC(O)Cn1cnc2c1c(=O)n(C)c(=O)n2C (centres undefined) [Jupal],-10.5 (inactive)
20,COc1c(N2CCNC(C)C2)c(F)cc2c(=O)c(C(=O)O)cn(C3CC3)c12 (centres undefined) [Gatifloxacin],-14.2 (inactive)
21,CNCCC=C1c2ccccc2CCc2ccccc21 [Nortriptyline],54.7 (active)
22,Cc1c(O)c(=O)ccn1C [Deferiprone],-23.2 (inactive)
23,OCCOCCN1CCN(C2=Nc3ccccc3Sc3ccccc32)CC1 [Quetiapine hemifumarate],-19.9 (inactive)
24,CCC1=C(C)CN(C(=O)NCCc2ccc(S(=O)(=O)NC(=O)N[C@H]3CC[C@H](C)CC3)cc2)C1=O [Glimepiride],-10.6 (inactive)
25,COc1ccc(-c2cc(=O)c3c(OC)c(OC)c(OC)c(OC)c3o2)cc1OC [Nobiletin],-46.5 (inactive)
26,O=C1[C@H](CC[C@H](O)c2ccc(F)cc2)[C@@H](c2ccc(O)cc2)N1c1ccc(F)cc1 [Ezetimibe],-37.1 (inactive)
27,CCOC(=O)[C@H](CCc1ccccc1)N[C@H]1CCc2ccccc2N(CC(=O)O)C1=O [Benazepril],-6.97 (inactive)
28,CC(=O)OCC[N+](C)(C)C [Acetylcholine],-15.1 (inactive)
29,Cc1nc2n(c(=O)c1CCN1CCC(c3noc4cc(F)ccc34)CC1)CCCC2 [Risperidone],-15.1 (inactive)
